Five molecules from PubChem BioAssay can be followed below.

A short description of test [1]: small molecules captured by biotinylated probe aFSTL3 – biochemical, small-molecule microarray, fluorescence 635/667, stem cell growth factor project, primary screen (AID 1064).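 Also: measures binding of the biotinylated anti-FSTL3 antibody to printed compounds.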 Conditions: higher = more signal.
Test [2] can be described thus: binders from COS7 lysate, DM2A8 probe, primary screen, torsin A project, cell lysate, small-molecule microarray, fluorescence 635/667 (AID 1065). Conditions: higher = more signal, COS7 lysate expressing mutant human TOR1A.
Test [3] can be described thus: small molecules captured by biotinylated probe aFGF2 – biochemical, small-molecule microarray, fluorescence 635/667, stem cell growth factor project, primary screen (AID 1067).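 Also: measures binding of biotinylated aFGF2 protein to printed compounds on slides; z-score merges feature fluorescence and signal-to-noise across triplicate slides.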 Particulars: higher = more signal.
Test [4] is described as follows: small molecules captured by biotinylated probe aFGF10 – biochemical, small-molecule microarray, fluorescence 635/667, stem cell growth factor project, primary screen (AID 1071).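 Also: score merges 667 nm spot intensity and signal to noise from triplicate slides.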 Conditions: higher = more signal.
Test [5] has as its target Neurogenic locus notch homolog protein 2 (Homo sapiens) (UniProt Q04721). Description: small molecules binding Notch2 protein – biochemical, small-molecule microarray, 635 nm fluorescence, stem cell growth factors, primary screen (AID 1073). Particulars: higher = more signal.
For test [6], the target named is Pro-neuregulin-1, membrane-bound isoform (Homo sapiens) (UniProt Q02297). Description: small molecules binding neuregulin-1 protein – biochemical, small-molecule microarray, fluorescence 635/667, psychiatric disease protein project, primary screen (AID 1075).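 Also: score combines 667 nm spot fluorescence with signal to noise.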 Particulars: NRG1 binding, 635 nm fluorescence, higher = more signal.
Test [7] has as its system Neuregulin-1 EGF-like domain. Description: small molecules binding NRG1 EGF domain – biochemical, small-molecule microarray, 635 nm fluorescence, primary screen (AID 1081).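 Also: binding of the protein to compounds printed on small-molecule microarray slides.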 Conditions: higher = more signal.
Test [8] in a line: FRG1 expression reporter modulators in myotubes – cell-based, C2C12 myotubes, firefly/Renilla luciferase, luminescence, FRG1 inhibition for FSHD, primary screen (AID 1084). Conditions: FRG1 promoter luciferase, higher = more signal, called active from +8 up or from −8 down.
The nature of test [9]: small molecules captured by biotinylated probe aFST – biochemical, small-molecule microarray, fluorescence 635/667, stem cell growth factor project, primary screen (AID 1086).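 Also: score merges 667 nm fluorescence with signal-to-noise of each printed compound spot.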 Conditions: higher = more signal.
Test [10] in a line: binders of probe aHhip on microarray, primary screen, stem cell growth factor project, biochemical, small-molecule microarray, fluorescence 635/667 (AID 1087).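 Also: score merges spot fluorescence at 667nm with spot signal to noise ratio.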 Particulars: higher = more signal.
The test system of test [11] is PRMT1 (protein arginine N-methyltransferase 1). Description: small molecules binding arginine methyltransferase PRMT1 – biochemical, small-molecule microarray, 635 nm fluorescence, primary screen (AID 1088).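 Also: binding of Prmt1 protein to compounds spotted on small-molecule microarray slides.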 Particulars: higher = more signal.
Test [12] is described as follows: growth effects on S. cerevisiae YJM789 – YJM789 clinical isolate, OD600, 24 h, basal, primary screen (AID 1089).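 Also: growth of clinical yeast isolate S. cerevisiae YJM 789 seeded 1000 cells per well; test concentration not given here.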 Conditions: higher = more signal, called active from +8 up or from −8 down.
Test [13] is described as follows: S. pombe growth modifiers, basal conditions – strain 972, OD600, 24 h, no modulator, primary screen (AID 1090).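 Also: basal condition with compound alone and no growth modifier present; test concentration not given here.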 Particulars: S. pombe 972 growth, higher = more signal, called active from +8 up or from −8 down.
Test [14] in a line: budding yeast growth modifiers under rapamycin – strain BY4716, OD600, 96 h, primary screen (AID 1091). Also: test concentration not given here. Conditions: S. cerevisiae BY4716 + rapamycin, higher = more signal, called active from +8 up or from −8 down.
Test [15] has as its target Torsin-1A-interacting protein 2 (Homo sapiens) (UniProt Q8NFQ8). Description: small molecules binding lysate-expressed LULL1 – cell lysate, human LULL1 lysate, 635/667 nm fluorescence, primary screen (AID 1092).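 Also: probe is lysate of COS7 cells overexpressing human LULL1; score merges per-feature 667 nm fluorescence with signal-to-noise.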 Conditions: small-molecule microarray, hLULL1 lysate binding, 635 nm fluorescence; higher = more signal.
Test [16] is described as follows: optical density change of DRC41 E. coli – strain DRC41, OD650, 24 h, E. coli filamentation project, primary screen (AID 1093).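 Also: MC1000 strain lacking acrAB efflux and sulA so SOS filamentation is blocked; test concentration not given here.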 Conditions: E. coli DRC41 growth, higher = more signal, called active from +8 up or from −8 down.
Test [17] in a line: probe aLefty2 binding to arrayed compounds – biochemical, biotinylated probe, 635/667 nm fluorescence, primary screen (AID 1094).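 Also: score merges spot fluorescence near 667 nm with spot signal-to-noise ratio.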 Conditions: small-molecule microarray, higher = more signal.
Test [18] concerns Noggin (protein binding on small-molecule microarray). The test can be described thus: small molecules binding Noggin protein – biochemical, 635/667 nm fluorescence, primary screen (AID 1095).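 Also: score merges 667 nm feature fluorescence with signal to noise over triplicate slides.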 Particulars: 635 nm fluorescence, higher = more signal.
Test [19] addresses Neurogenic locus notch homolog protein 3 (Homo sapiens) (UniProt Q9UM47). Description: small molecules binding NOTCH3 protein – biochemical, 635/667 nm fluorescence, primary screen (AID 1096). Conditions: small-molecule microarray, 635 nm fluorescence, higher = more signal.
Test [20] is described as follows: probe aEGFR binding to arrayed compounds – biochemical, biotinylated probe, 635/667 nm fluorescence, primary screen (AID 1097).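 Also: probe is a biotinylated anti-EGFR antibody binding compounds printed on slides; score combines fluorescence near 667 nm and signal to noise of each spot.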 Conditions: small-molecule microarray, higher = more signal.

Each structure is given as a SMILES string. The source made the active and inactive calls.

Chain of Pro-neuregulin-1, membrane-bound isoform (Homo sapiens) (Q02297 whole entry, looked up, the tested form may be a part, canonical isoform): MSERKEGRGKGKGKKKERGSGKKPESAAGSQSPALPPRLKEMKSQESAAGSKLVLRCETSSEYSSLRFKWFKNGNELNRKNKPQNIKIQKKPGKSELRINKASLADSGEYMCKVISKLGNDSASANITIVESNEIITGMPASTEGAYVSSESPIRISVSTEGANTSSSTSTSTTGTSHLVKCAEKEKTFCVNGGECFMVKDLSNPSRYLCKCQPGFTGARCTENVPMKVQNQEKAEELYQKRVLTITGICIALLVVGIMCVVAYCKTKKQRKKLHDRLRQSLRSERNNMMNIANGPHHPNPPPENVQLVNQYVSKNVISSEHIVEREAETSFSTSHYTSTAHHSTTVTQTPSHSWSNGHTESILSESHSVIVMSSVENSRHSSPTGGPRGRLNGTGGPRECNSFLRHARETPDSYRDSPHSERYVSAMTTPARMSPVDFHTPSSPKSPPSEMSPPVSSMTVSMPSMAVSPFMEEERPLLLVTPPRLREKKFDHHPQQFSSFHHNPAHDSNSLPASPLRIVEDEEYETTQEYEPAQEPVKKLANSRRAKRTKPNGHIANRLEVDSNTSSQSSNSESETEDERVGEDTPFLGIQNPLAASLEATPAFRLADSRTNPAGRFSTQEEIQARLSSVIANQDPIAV
Chain of Torsin-1A-interacting protein 2 (Homo sapiens) (Q8NFQ8 whole entry, looked up): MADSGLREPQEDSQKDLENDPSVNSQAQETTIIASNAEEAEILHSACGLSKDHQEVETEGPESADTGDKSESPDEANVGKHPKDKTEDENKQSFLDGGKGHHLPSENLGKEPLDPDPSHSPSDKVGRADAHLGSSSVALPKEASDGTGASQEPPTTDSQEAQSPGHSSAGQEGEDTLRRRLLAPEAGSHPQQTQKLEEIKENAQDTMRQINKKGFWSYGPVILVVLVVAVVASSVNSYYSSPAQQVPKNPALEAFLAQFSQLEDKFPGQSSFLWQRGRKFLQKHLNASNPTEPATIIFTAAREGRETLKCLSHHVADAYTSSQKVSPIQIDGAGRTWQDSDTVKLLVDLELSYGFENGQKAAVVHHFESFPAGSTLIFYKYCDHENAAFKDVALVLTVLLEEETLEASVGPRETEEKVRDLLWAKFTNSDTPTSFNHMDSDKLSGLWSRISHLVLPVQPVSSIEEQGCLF
Chain of Neurogenic locus notch homolog protein 2 (Homo sapiens) (Q04721 whole entry, looked up, canonical isoform): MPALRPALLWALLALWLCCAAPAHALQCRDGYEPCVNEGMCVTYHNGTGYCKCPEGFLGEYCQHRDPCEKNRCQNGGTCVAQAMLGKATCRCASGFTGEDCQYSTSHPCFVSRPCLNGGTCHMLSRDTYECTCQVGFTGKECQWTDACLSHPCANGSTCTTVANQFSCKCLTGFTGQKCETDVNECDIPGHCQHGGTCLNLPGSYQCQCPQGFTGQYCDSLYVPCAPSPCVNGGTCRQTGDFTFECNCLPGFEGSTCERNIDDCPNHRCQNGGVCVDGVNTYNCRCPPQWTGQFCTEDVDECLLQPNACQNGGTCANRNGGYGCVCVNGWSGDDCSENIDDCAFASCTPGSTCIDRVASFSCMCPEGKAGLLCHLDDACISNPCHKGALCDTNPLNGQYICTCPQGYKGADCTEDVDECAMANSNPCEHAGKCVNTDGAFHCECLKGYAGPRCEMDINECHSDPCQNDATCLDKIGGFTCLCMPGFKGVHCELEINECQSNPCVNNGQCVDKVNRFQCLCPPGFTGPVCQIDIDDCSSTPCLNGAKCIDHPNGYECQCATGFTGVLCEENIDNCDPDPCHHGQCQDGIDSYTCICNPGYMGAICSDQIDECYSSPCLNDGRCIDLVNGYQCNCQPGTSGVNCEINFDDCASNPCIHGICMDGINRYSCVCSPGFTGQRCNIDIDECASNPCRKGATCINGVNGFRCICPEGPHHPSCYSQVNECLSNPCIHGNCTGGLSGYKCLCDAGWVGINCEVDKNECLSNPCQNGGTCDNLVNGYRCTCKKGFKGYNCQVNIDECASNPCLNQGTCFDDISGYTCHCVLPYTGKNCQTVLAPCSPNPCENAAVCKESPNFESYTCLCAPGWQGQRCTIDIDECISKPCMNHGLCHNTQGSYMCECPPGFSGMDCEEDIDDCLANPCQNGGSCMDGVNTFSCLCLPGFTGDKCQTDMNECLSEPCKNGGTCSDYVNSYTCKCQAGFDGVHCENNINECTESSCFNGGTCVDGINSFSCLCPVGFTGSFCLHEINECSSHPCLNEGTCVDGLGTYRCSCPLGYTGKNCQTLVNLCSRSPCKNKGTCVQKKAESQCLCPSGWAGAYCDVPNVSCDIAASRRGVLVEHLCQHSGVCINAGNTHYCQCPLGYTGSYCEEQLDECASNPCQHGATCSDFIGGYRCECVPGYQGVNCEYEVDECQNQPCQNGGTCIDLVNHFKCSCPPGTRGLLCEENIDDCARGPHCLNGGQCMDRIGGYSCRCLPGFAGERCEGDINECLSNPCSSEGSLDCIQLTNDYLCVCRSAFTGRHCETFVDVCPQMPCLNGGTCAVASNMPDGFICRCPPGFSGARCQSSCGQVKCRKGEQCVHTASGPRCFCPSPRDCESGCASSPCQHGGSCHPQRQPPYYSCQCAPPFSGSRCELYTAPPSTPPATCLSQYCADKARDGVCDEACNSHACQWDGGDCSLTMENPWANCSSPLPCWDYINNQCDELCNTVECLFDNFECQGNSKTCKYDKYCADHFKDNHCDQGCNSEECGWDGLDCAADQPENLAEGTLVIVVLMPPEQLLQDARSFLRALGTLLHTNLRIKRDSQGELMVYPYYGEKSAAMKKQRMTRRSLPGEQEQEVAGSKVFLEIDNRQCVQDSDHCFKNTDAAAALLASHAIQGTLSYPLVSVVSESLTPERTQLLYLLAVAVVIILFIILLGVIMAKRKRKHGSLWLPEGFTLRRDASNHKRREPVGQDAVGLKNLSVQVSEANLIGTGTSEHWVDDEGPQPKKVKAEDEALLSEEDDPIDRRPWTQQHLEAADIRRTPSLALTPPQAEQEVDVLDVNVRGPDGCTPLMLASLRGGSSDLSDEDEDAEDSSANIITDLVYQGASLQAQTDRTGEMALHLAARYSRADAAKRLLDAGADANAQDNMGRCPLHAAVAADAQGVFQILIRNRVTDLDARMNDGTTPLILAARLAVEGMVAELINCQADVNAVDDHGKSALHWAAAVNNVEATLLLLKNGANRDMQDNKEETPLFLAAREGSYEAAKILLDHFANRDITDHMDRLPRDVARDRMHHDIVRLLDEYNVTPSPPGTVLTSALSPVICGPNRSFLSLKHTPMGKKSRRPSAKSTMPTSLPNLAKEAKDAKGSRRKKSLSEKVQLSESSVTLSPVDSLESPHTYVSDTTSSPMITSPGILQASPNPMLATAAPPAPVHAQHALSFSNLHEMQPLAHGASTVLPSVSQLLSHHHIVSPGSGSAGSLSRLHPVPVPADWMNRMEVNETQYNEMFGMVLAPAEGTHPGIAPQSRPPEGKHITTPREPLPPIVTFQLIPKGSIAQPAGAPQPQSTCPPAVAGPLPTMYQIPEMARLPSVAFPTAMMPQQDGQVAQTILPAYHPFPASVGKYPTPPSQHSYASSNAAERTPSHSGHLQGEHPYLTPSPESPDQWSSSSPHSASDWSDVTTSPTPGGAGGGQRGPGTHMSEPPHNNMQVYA

Take `Cc1ccccc1C(O)C1C=CC2C(=O)NC(=O)C2N1Nc1ccc(Cl)cc1Cl` (stereo not given): the composite z-score in test [1] was 0.51; in test [2], 0.328; in test [3] it was 0.0342; in test [4], 0.5; in test [5], 1.48; in test [6] it was 1.73. Moreover, the composite z-score in test [7] is 1.04; in [9] it was 0.504; in test [10], -0.283; in test [11] it was 0.528; in test [15], 2.27; in test [17], 0.106. In addition, the composite z-score in [18] is 0.287; in test [19], 0.765; in [20], -0.125. In addition, the z-score is 0.0623 (inactive) in test [8]; -2.09 (inactive) in [12]; -2.81 (inactive) in test [13]; 0.797 (inactive) in test [14]; -1.24 (inactive) in test [16].

Regarding `COC(=O)[C@@]1(Cc2ccc(F)cc2)[C@H]2c3cc(C(=O)N4CCCC4)n(CC4CC4)c3C[C@H]2CN1C(=O)c1ccccc1`, the composite z-score in test [1] came to 0.349; in test [2] it was 0.149; in test [3], 0.0274; in test [4], 0.427; in test [5], 1.72; in test [6], 2.05. In addition, the composite z-score came out at 1.06 in [7]; 1.61 in test [9]; 0.0274 in test [10]; 0.649 in test [11]; 3.32 in test [15]; 0.329 in [17]. The composite z-score is 0.577 in [18], 1.1 in test [19] and 0.358 in test [20]. Moreover, the z-score was 0.108 (inactive) in test [8]; -0.223 (inactive) in test [12]; 0.64 (inactive) in test [13]; 0.125 (inactive) in [14]; -0.475 (inactive) in [16].

Take `CCCCCN1CC=CC23O[C@@H]4/C=C\CCC(C)OC(=O)C4[C@H]2C(=O)N(CCCCCCO)[C@@H]3C1=O` (stereo not given in full): the composite z-score was -0.146 in test [1]; -0.355 in [2]; -0.129 in test [3]; -0.248 in test [4]; -0.641 in test [5]; 1.89 in test [6]. Further, the composite z-score in test [7] was 1.4; in test [9] it was -0.183; in test [10] it was -0.0994; in [11] it was 0.523; in test [15], 1.79; in test [17], -0.119. The results for the composite z-score in test [18], in test [19] and in test [20] were 0.296, 0.109 and -0.126, respectively. Also, the z-score is -0.0224 (inactive) in test [8]; 0.735 (inactive) in test [12]; 0.157 (inactive) in test [13]; -0.635 (inactive) in [14]; 1.24 (inactive) in [16].

Consider `CN1C(=O)C2C=CC(C(O)c3ccc(I)cc3)N(Nc3ccccc3)C2C1=O` (stereo not given), for which the composite z-score in [1] was 0.131; in test [2], 0.238; in test [3], 0.0253; in test [4], 0.846; in test [5] it was 1.26; in test [6], 1.56. Further, the composite z-score in test [7] is 1.24; in test [9] it was 0.942; in test [10], 0.142; in test [11] it was 1.27; in test [15], 2.99; in test [17] it was 0.107. Moreover, the values for the composite z-score in test [18], in test [19] and in test [20] were -0.111, 1.09 and 0.0778, respectively. The z-score is 0.266 (inactive) in [8]; -0.228 (inactive) in test [12]; -0.504 (inactive) in [13]; 0.768 (inactive) in test [14]; -1.78 (inactive) in test [16].

Take `Cc1c(NC(=O)/C(C#N)=C/c2ccccc2Cl)c(=O)n(-c2ccccc2)n1C`: the composite z-score in test [1] was -0.183; in test [2] it was 0.0711; in [3], -0.009; in [4], 0.0417; in [5] it was 0.935; in test [6], 0.888. Further, the composite z-score in test [7] is 1.12; in test [9], 1.27; in test [10] it was -0.139; in test [11], 0.315; in test [15], 3.03; in test [17] it was -0.158. Besides, the composite z-score in test [18] worked out at 0.0603; in test [19], 0.259; in [20] it was 0.0092. In addition, the z-score in test [8] was 0.311 (inactive); in test [12], -1.06 (inactive); in test [13], -1.76 (inactive); in [14], -0.4 (inactive); in test [16] it was 0.245 (inactive).
